Screening results: PubChem, several laboratories
The entries come from a sample that favours hits as a whole.
HIV RNase H inh-1 = inhibitors of HIV-1 reverse transcriptase RNase H. P04585. 1.9% of 65,000 active. AID 565. RT-RNase H RNA/DNA duplex cleavage, fluorescence. inhibition, % at 10 µM; in the data active = inhibition above about 50%
RmlCD inh mix = mixture blocks RmlC and RmlD coupled enzyme activity | RmlC/RmlD coupled enzyme inhibition, 384-well mixture HTS | inhibition, % at 5.5 µM | 0.39% of 110,000 active; in the data active = inhibition above about 30%, passing the limit was not always enough; inconclusive = no clear call, values can overlap the other calls
HIV RNase H inh-2 = confirmation of HIV-1 reverse transcriptase RNase H inhibitors | shares compounds with HIV RNase H inh-1 | Recombinant RT RNase H, fluorescent RNA/DNA duplex cleavage | inhibition, % at 10 µM | 39% of 1,000 active | AID 651; in the data active = inhibition above about 48%; inconclusive = no clear call, values can overlap the other calls
RmlCD fluor art = counter-screen for RmlC/RmlD inhibitors: fluorescence artifact | shares compounds with RmlCD inh mix | RmlC/RmlD assay fluorescence artifact counter-screen | calls only | 96% of 360 active | AID 1696; call rule not given here;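 note: compound alone with no enzyme and no substrates present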
Hits are given with their value; n = inactive; u = inconclusive; x = no result shown; + = active, no number.

SMILES	HIV RNase H inh-1	RmlCD inh mix	HIV RNase H inh-2	others
COc1ccc(-c2nnc(NC(=O)C3CCCO3)s2)cc1 (stereo unspecified)	x	n	x
CN1C(=O)c2ccc(N(C)C)cc2C1=O	n	n	x
CCC1CCCCN1S(=O)(=O)c1ccc(S(=O)(=O)N2CCN(S(=O)(=O)CC)CC2)cc1 (stereo unspecified)	51	n	57
CCCC1C2CN(C(C)C)CC=C2C(C#N)=C(N)C1(C#N)C#N (stereo unspecified)	n	x	x
N#CC12CCCCC1CC1CCCCC1(C#N)N2Cc1cccnc1 (stereo unspecified)	n	n	x
CN1CCc2c(sc3ncn4nc(-c5ccccc5O)nc4c23)C1	n	x	x
O=C1OC(NC(=O)c2ccccc2)C(n2cc(CO)nn2)=C1Cl (stereo unspecified)	n	n	x
NC(=O)c1c(NC(=O)CN2CCCC2)sc2c1CCCC2	n	n	x
O=C(Nc1nc2ccccc2n1Cc1ccccc1)c1ccco1	n	n	x
COc1cc(OC)c(C2CC(=O)N3CN(c4ccccc4C)CSC3=C2C#N)cc1OC (stereo unspecified)	77	n	72
COc1cc(Cn2c(N)c(C#N)c3nc4ccccc4nc32)cc(OC)c1	n	x	x
CCCc1cc(C(=O)Nc2sc3c(c2C#N)CCC3)no1	61	x	70
Fc1ccc(CSc2nc3ncccc3[nH]2)cc1	61	n	n
N#CC1=C(N)SC(N)=C(C#N)C1c1ccnc2ccccc12	65	n	60
Cc1ccccc1-n1nnnc1SCc1csc(-c2ccccc2)n1	n	n	x
COC(=O)c1sc(NC(C)=O)c(C(=O)OC)c1C	58	n	n
Cc1ccc2nc3c(cc(C#N)c(=O)n3CC3CCCO3)c(=O)n2c1 (stereo unspecified)	n	105	x	RmlCD fluor art=+
O=S(=O)(NC1CCCC1)c1cccc(S(=O)(=O)N2CCC(n3nnc4ccccc43)CC2)c1	n	n	x
O=C(Cc1ccccc1)N1CCN(C/C=C/c2ccccc2)CC1	n	n	x
O=C(C1=C[C@@H](C2CC2)C[C@@H](OCc2ccc(CO)cc2)O1)N1CCN(Cc2ccccc2)CC1	x	n	x
Cc1cccn2c(=O)c3cc(C(=O)NCCN4CCOCC4)c(=N)n(CCc4ccccc4)c3nc12	n	x	x
CCN(c1nc(N)c(C(=O)N=C(N)N)nc1Cl)C(C)C	x	n	x
CCN(CC)c1nc(N)c2c(N)nc3c(c2c1C#N)CC(c1ccccc1)O3 (stereo unspecified)	n	n	x
CC(=O)c1cccc(NC(=O)Cc2ccc3c(c2)CCCC3)c1	x	n	x
C/C=C/Cn1c(Br)nc2c1c(=O)[nH]c(=O)n2C	n	n	x
SMILES	HIV RNase H inh-1	RmlCD inh mix	HIV RNase H inh-2	others
CCO/C=C1/C(=O)N(CC)c2ccccc21	n	x	x
CCOc1ccc(NC(=O)c2cc3cc4ccc(OC)cc4nc3o2)cc1	x	105	x	RmlCD fluor art=+
COc1ccc(-c2ccc(SCC(=O)N3CCCC3)nn2)cc1OC	90	n	n
Cc1ccc2nc(-c3cc(N)cc(N)c3)oc2c1	x	n	x
COc1ccc(-c2nn3c(C4CCCCC4)nnc3s2)cc1OC	n	n	x
Cn1ccnc1P(=S)(c1nccn1C)N1CCOCC1	87	n	62
c1csc(-c2nn3c(C4CCCCC4)nnc3s2)c1	n	x	x
COc1ccccc1NC(=O)c1nc[nH]c1C(=O)Nc1ccccc1OC	83	n	n
O=C(c1ccco1)N1CCN(C(=O)c2cc(-c3ccccn3)nc3ccc(Cl)cc23)CC1	69	n	n
Cc1ccc(-c2nnn(CC(=O)NCC3CC3)n2)o1	x	n	x
COC(=O)Cc1c(C)c2cc(Cl)c(OC(=O)c3ccco3)cc2oc1=O	n	x	x
CC(C)(C)NC(=O)[C@H]1CC[C@H]2[C@@H]3CC[C@H]4NC(=O)C=C[C@]4(C)[C@H]3CC[C@]12C	x	n	x
CC(C)OC(=O)c1c(N)sc2c1CCCC2	87	x	u
O=C(Nc1nc(NC(=O)c2ccco2)n(-c2ccccc2)n1)c1ccccc1	53	138	n	RmlCD fluor art=+
N#Cc1cnn2c(-c3ccccc3)ccnc12	x	n	x
COC(=O)c1cccc(C23CC4(C2)[C@H](CN(Cc2cccnc2)[C@@H]4c2ccccc2)C3c2ccc(C(F)(F)F)cc2)c1 (stereo partly specified)	x	n	x
CCSc1nc2c(c(=O)[nH]c(=O)n2C)n1CC(O)COc1ccccc1C (stereo unspecified)	76	n	n
COC(=O)c1ccc2c(=O)n(CC3CCCO3)c(SCC(=O)Nc3ccccc3Cl)nc2c1 (stereo unspecified)	x	n	x
CC(=O)/C(=C/N(C)C)Sc1ccc(C)cc1	x	n	x
Cc1c(C(N)=O)sc(N)c1C(=O)OC(C)C	84	n	n
NS(=O)(=O)c1ccc(CCNC(=O)C2Cc3ccccc3CN2C(=O)c2ccco2)cc1 (stereo unspecified)	x	n	x
COC(=O)c1ccc(-c2cc(C(=O)O)c3cc4c(cc3n2)OCCO4)cc1	n	48	x	RmlCD fluor art=+
Cc1csc(NC(C)c2nc3cc(C(F)(F)F)ccc3n2CCCO)n1 (stereo unspecified)	x	n	x
COC(=O)c1cc(C(C)=O)n2ccccc12	x	n	x
CC1(C(=O)NC2CCCCCCC2)CCC(=O)N1Cc1cccs1 (stereo unspecified)	x	n	x
SMILES	HIV RNase H inh-1	RmlCD inh mix	HIV RNase H inh-2	others
O=C(c1ccco1)N1CCN(C(=O)c2cc(-c3ccncc3)nc3ccc(Br)cc23)CC1	n	n	x
COc1ccc(C2CC(=O)N3CN(c4ccc(C)c(Cl)c4)CSC3=C2C#N)cc1 (stereo unspecified)	n	n	x
Cc1noc(C)c1S(=O)(=O)Nc1ccc(O)c2c(=O)cc(-c3ccccc3Cl)oc12	x	n	x
N#CCSc1nc2c(cc1C#N)CCCC2	n	n	x
Cc1oc(C)c2c(=O)ccc3c(c12)OC(N)=C(C#N)C3c1ccccc1 (stereo unspecified)	n	n	x
CCN(CCNC(=O)Nc1ccc(Cl)cc1)c1ccccc1	n	n	x
O=C(c1ccc2c3c(cccc13)C(=O)N(O)C2=O)N1CCCCC1	80	n	70
CN(CCO)c1nc(N)c2c(N)nc3c(c2c1C#N)CC(=O)N3C1CCCC1	x	30.2	x	RmlCD fluor art=+
NC(=O)C1=C[C@@H](C2CCCCC2)C[C@@H](OCCCCO)O1	x	n	x
Fc1cccc(CSc2nc3ncccc3[nH]2)c1	x	n	x
O=C(Oc1ccc2c3c(c(=O)oc2c1)CCC3)c1ccco1	x	187.0	x	RmlCD fluor art=+
c1ccc(OCc2nn3c(C4CCCCC4)nnc3s2)cc1	64	n	n
O=C(NC1CCS(=O)(=O)C1)c1ccccc1C(=O)c1ccccc1 (stereo unspecified)	n	n	x
CCCCN(CC)C(=O)c1cc2cc3ccc(OC)cc3nc2o1	x	n	x
COc1ccc(-c2ccc3oc(-c4ccsc4)cc3c2)cc1	x	n	x
CCn1c(=NC(=O)CN2C(=O)CCC2=O)sc2c(OC)ccc(OC)c21	n	n	x
COc1ccccc1C(=O)Nc1ccc(C(=O)N2CCCC2)cc1	x	n	x
CCNc1nc(Oc2ccccc2)nc(OC(C)C(=O)OCC)n1 (stereo unspecified)	n	n	x
CC(C)(C)N1C(=O)Cc2c1nc(N)c1c(N)nc(N3CCCCC3CO)c(C#N)c21 (stereo unspecified)	n	34.5	x	RmlCD fluor art=+
Cc1ccc2cc(CN(C)C(=O)C3CCCO3)c(=O)[nH]c2c1 (stereo unspecified)	n	n	x
O=C(Cn1c(=O)oc2cc(S(=O)(=O)N3CCCC3)ccc21)NC1CCCc2ccccc21 (stereo unspecified)	65	x	76
